Assay outcomes as filed in PubChem BioAssay.
This is a sample that favours compounds with a hit; in the whole collection about 20% have one here.
HCMV antiviral: inhibitors of human cytomegalovirus. HFF cells, HCMV-luciferase reporter, 72 h; active compounds read low. activity change, negative = inhibition, % at 57.5 µM. 410,000 tested, 4.5% active. AID 1259415; in the data active = activity change below about -60%; inconclusive = no clear call, values can overlap the other calls; inactive = above about -39%; note: % is set by controls: 0 for no effect and ±100 for the full control effect
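Human foreskin fibroblasts infected with luciferase-reporter HCMV at MOI 1 PFU/cell, compounds at two doses. Luciferase measured 72 h post infection; normalized to buffer-only basal and Salinomycin (10uM) controls.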
Shiga toxin inh: inhibitors of Shiga toxin in Vero cells; inhibition, % at 38.7 µM; Vero cells, Shiga toxin protein synthesis inhibition reporter; 290,000 tested, 9.2% active; in the data active = inhibition mostly above about 28%, no sharp cut-off; inactive = mostly below about 43%; note: 0% is about no effect
Pf growth 96h: P. falciparum growth inhibition at 96 hours; Potency, µM (titrated, usually from 28.7 µM), for inactives: at the highest dose activity change, negative = inhibition, usual class: inhibitors; AID 504834; P. falciparum luciferase reporter growth, 96 h; 320,000 tested, 6.9% active; note: potency is the fitted concentration of half-maximal effect; % is set by controls: 0 for no effect and ±100 for the full control effect
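P. falciparum expressing integrated firefly luciferase, in erythrocytes at 2% hematocrit, 0.05% parasitemia, incubated with compounds 96 h at 37 C, 5% CO2. Growth inhibition read as loss of luminescence; two-generation exposure targets delayed-death apicoplast inhibitors.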
Pf growth 48h: inhibits P. falciparum growth in the first generation, 48 h; P. falciparum luciferase growth in erythrocytes, 48 h; 310,000 tested, 5.9% active; Potency, µM (series often up to 28.7 µM), for the others: at the highest dose activity change, negative = inhibition, most hits filed as inhibitors; note: potency is the fitted concentration of half-maximal effect; % is set by controls: 0 for no effect and ±100 for the full control effect
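Luciferase-expressing P. falciparum in infected erythrocytes (2% hematocrit, 0.1% parasitemia final) in RPMI 1640/0.5% Albumax were exposed to compound for 48 hours at 37 C, 5% CO2; growth read as luminescence.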
Cycloheximide cs: counter-screen for Shiga toxin inhibitors: cycloheximide protein synthesis inhibition. cell reporter, cycloheximide protein synthesis inhibition counterscreen. max response, %. 300,000 tested, 12% active; in the data active = max response mostly above about 13%, no sharp cut-off; inactive = mostly below about 14%; note: read at 38.3 µM for the half of the compounds with a filed dose; 0% is about no effect
* = called active by the depositor; i = inactive; ? = inconclusive; · = not tested or not shown; ! = a repeat was not active. Unless noted, calls come from the whole dose curve; as a rule, active = well fitted inhibition curve with a large enough effect; inconclusive = small, poorly fitted or top-dose-only effect, or another doubt; inactive = no such curve, though single readings can be large or run the other way.

SMILES | HCMV antiviral | Shiga toxin inh | Pf growth 96h | Pf growth 48h | Cycloheximide cs
CCOC(=O)c1ccc(NC(=S)Nc2cccc(N)n2)cc1 | -18 | 81* | -89% | ? | 50*
COc1ccc2ccccc2c1/C=N/NC(=O)c1sc(N)c(C#N)c1C | -28 | 27 | 19% | ? | 10
CSc1cccc(NC(=O)C2CC(=O)N(c3ccc4c(c3)OCCO4)C2)c1 (centres undefined) | 11 | · | · | · | ·
CSc1nc2c(cc1C#N)CCC2 | -36 | -10 | -8% | 21% | 2
O=C(N[C@@H](Cc1ccccc1)C(=O)NC1CCCCCC1)c1ccco1 | 80 | 98* | 16% | · | 53*
CCOc1ccccc1-c1n[nH]c(=S)o1 | 117 | -5 | -1% | · | -3
O=C(O)CNC(=S)NCc1ccccc1 | -33 | -4 | 20% | 13µM* | -2
COCCn1c(SCC(=O)c2c[nH]c3ccccc23)nc2cc(C(=O)NCC(C)C)ccc2c1=O | 45 | · | · | · | ·
O=C(CCN1CCc2ccccc21)c1ccc2c(c1)OCCO2 | 22 | 34 | 2.1µM* | 5.2µM* | 26*
Cc1ccc(C2=CC(c3ccc(Cl)cc3)n3nc(-c4ccc(C)cc4)nc3N2)cc1 (centres undefined) | -38 | · | · | · | ·
O=C(CSc1nnc(-c2ccccc2)o1)NC1CC1 | -14 | · | 38% | 56% | ·
COc1ccccc1CCC(=O)Nc1ccc(OC)c(S(=O)(=O)N2CCCCC2)c1 | -9 | · | ? | ? | ·
C(=N\N1CCN(c2ccccn2)CC1)/c1ccco1 | -24 | 44* | ? | 89% | 22*
CCN(CC(=O)NCc1cccs1)C(=O)Cc1ccc(Cl)c(Cl)c1 | -27 | · | · | · | ·
COc1ccc(NC(C)C(=O)Nc2ccc(C(C)(C)C)cc2)cc1Cl (centres undefined) | 6 | 38 | · | ? | 20*
O=C(CCn1nnc2ccccc21)Nc1nnc(COc2ccc(F)cc2)s1 | 36 | 27 | 9.3µM* | -4% | -1
COc1ccc(/C=C/c2ccncc2)cc1OC | 2 | 57* | ? | 52% | 28*
O=C(CN(C(=O)c1ccccc1)C(=O)c1ccccc1)OCc1ccccc1 | 15 | · | · | · | ·
COc1cc(OC)cc(-c2n[nH]c(=S)n2-c2ccc3c(c2)OCO3)c1 | -4 | -5 | -11% | -5% | -2
COc1cccc(CN2CC(C(=O)N3CCCCCC3)CCC2=O)c1 (centres undefined) | -3 | 22 | ? | 7% | 13
Cc1nn(-c2ccccc2)c(N2CCCC2)c1/C=N/NC(=S)Nc1cc(C(F)(F)F)ccc1Cl | -10 | 20 | 4.1µM* | 12µM* | -4
O=C(c1cc(C2CCCCN2S(=O)(=O)c2cccs2)on1)N1CCOCC1 (centres undefined) | -12 | · | · | · | ·
Fc1ccccc1-c1cc2ncccc2cn1 | 53 | · | 112% | 126% | ·
Cc1ccc(/C=C/c2onc(C)c2S(=O)(=O)N2CCC(C(=O)N3CCN(c4cccc(C)c4)C(C)C3)CC2)cc1 (centres undefined) | 5 | · | · | · | ·
Cc1nc2sccn2c(=O)c1S(=O)(=O)NC(C)c1ccccc1 (centres undefined) | 8 | 6 | ? | 41% | 5
SMILES | HCMV antiviral | Shiga toxin inh | Pf growth 96h | Pf growth 48h | Cycloheximide cs
Cc1cc(C([O-])=C(C(=S)Nc2ccc(F)cc2)[n+]2ccccc2)c(C)n1-c1ccc(F)cc1 | -38 | · | · | · | ·
COc1ccc(OC)c(NC(=O)N2CCc3ccccc3C2)c1 | -23 | 10 | -28% | 3% | 16
CCCC1CC(C(=O)NC(C(C)Cl)C2OC(SC)C(O)C(O)C2O)N(C)C1 (centres undefined) | 2 | -3 | 0.0029µM* | 0.083µM* | -2
O=C(NC1CCCCC1)C1c2ccccc2OCC(=O)N1CCCN1CCOCC1 (centres undefined) | -1 | · | · | · | ·
CCOC(=O)c1sc(=NC(=O)/C=C/c2ccccc2)n(C)c1C | -15 | 68* | 92% | 65% | 38*
COc1ccc(OCC(=O)O/N=C(\N)c2ccc(OC)c(OC)c2)cc1 | 67 | 30 | ? | -3% | -1
Cc1ccc(-c2nc(CSCC(=O)NCCCN3CCOCC3)c(C)o2)cc1 | 16 | 16 | · | 37% | 25
CC(/C=N/NC(=O)c1n[nH]c2c1CCC2)=C\c1ccccc1 | -88* | 80 | · | -9% | 32
COc1ccc2c(c1OC)C(=O)N(c1cccc(C(F)(F)F)c1)C2 | 107 | 103* | 37% | 55% | 20*
O=C(Nc1ccnn1C1CCN(Cc2cccc(O)c2)CC1)C1CCCC1 | -22 | 12 | -6% | 12% | 1
CCOC(=O)Cn1c(=O)n(-c2ccccc2OC)c2nc(-c3ccccc3)nc(C(N)=O)c21 | 22 | · | · | · | ·
COc1ccccc1N1CCN(C(=O)C(Cc2ccccc2)NC(=O)C2CCCCC2)CC1 (centres undefined) | -12 | -7 | 0% | 10µM* | -2
CCC(C)Nc1sc(S(=O)(=O)CC)nc1S(=O)(=O)c1ccc(C)cc1 (centres undefined) | -6 | · | · | · | ·
CN(C)CCNC(=O)C(=O)c1c(-c2ccccc2)cc2ccccn12 | -40 | 16 | -4% | -3% | -1
CC1(C)CC(NS(=O)(=O)c2ccc(Cl)cc2)CC(C)(C)N1 | 37 | -13 | -14% | ? | -3
Cc1ccc(OCCCC(=O)Nc2ccc(S(=O)(=O)N3CCOCC3)cc2)cc1 | -63* | · | -26% | ? | ·
Cc1csc(N/N=C/c2ccccc2F)n1 | 14 | 56* | -22% | 289% | 38*
CN1CCN(c2ccc(NC(=O)COc3ccccc3)cc2Cl)CC1 | 57 | 83* | -3% | 32% | 44*
CCc1ccc(NC(=O)N2CCC(c3ccccc3)C2)cc1 (centres undefined) | 0 | 108* | 19% | 246% | 39*
COc1ccc2c(c1)C=C([C@@H]1C[C@H]3CN(c4ccccc4)C(=O)[C@]34CCCN14)CO2 | -14 | 2 | ? | 1.5µM* | -1
CCCc1[nH]n(-c2nc3ccccc3s2)c(=O)c1C=NCCN1CCOCC1 | 59 | 28 | ? | 15% | 17
CC(C)N=C1NN=C(c2ccc(F)cc2)CS1 | 118 | 80* | 233% | i | 18*
CCc1ccc(NC(=O)CSc2ccc(-c3ccccn3)nn2)cc1 | ? | 3 | ? | -26% | 7
COc1ccccc1N(C)S(=O)(=O)c1ccc(Cl)c(C(=O)NCC2(N(C)C)CCCCC2)c1 | -11 | · | 9.3µM* | ? | ·
CN(C)/C=N/c1ncc(C(=O)OC(C)(C)C)s1 | -12 | 69* | 132% | 194% | 30*
SMILES | HCMV antiviral | Shiga toxin inh | Pf growth 96h | Pf growth 48h | Cycloheximide cs
CCc1ccccc1NC(=S)NCCSc1ccc(Cl)cc1 | -88* | -4 | 4.1µM* | ? | 3
CCN(CC)S(=O)(=O)c1ccc(C(=O)Nc2cc(C)on2)cc1 | 16 | -4 | 7.4µM* | 12µM* | 9
CCN(c1ccccc1)S(=O)(=O)c1nnc(NC(=O)C2CCCCC2)s1 | -11 | · | · | · | ·
Cc1cc(N2CCN(S(=O)(=O)c3ccccc3)CC2)c2ccccc2n1 | -88* | 14 | ? | ? | -1
COc1ccc(S(=O)(=O)N(CC(=O)N2CCC(C)CC2)c2ccc(C)cc2)cc1 | -6 | · | · | · | ·
CCOc1ccc(C2c3[nH]c4ccccc4c3CCN2C(=O)CCC2CCCC2)cc1 (centres undefined) | -80* | · | · | · | ·
